Assay results: PubChem BioAssay (NCI)
This is part of a sample that, as a whole, favours compounds with a hit. Of some 83,000 tested, about 20% had one in any assay.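 Each cell line was grown in a 96-well plate and treated with one concentration of compound for 48 hours. Values below 10 were considered active.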 Active and inactive are the calls of the source.

Experiments:
Experiment in all cases: NCI-60 one-dose screen, 48 h (100 = growth as untreated, 0 = no growth, -100 = all killed)
[1] = system: A549/ATCC NSCLC; settings: 10 µM unless noted
[2] = system: COLO 205 colon; settings: 10 µM
[3] = system: MALME-3M melanoma; settings: 10 µM unless noted
[4] = system: MDA-MB-231 breast; settings: 10 µM unless noted
[5] = system: RXF 393 renal; settings: 10 µM unless noted
[6] = system: UACC-257 melanoma; settings: 10 µM unless noted
[7] = system: HT29 colon; settings: 10 µM unless noted
[8] = system: SK-MEL-5 melanoma; settings: 10 µM unless noted
[9] = system: LOX IMVI melanoma; settings: 10 µM unless noted
[10] = system: SK-MEL-2 melanoma; settings: 10 µM unless noted
[11] = system: UO-31 renal; settings: 10 µM unless noted
[12] = system: ACHN renal; settings: 10 µM unless noted
[13] = system: CAKI-1 renal; settings: 10 µM unless noted
[14] = system: A498 renal; settings: 10 µM unless noted
[15] = system: CCRF-CEM leukemia; settings: 10 µM unless noted
[16] = system: MOLT-4 leukemia; settings: 10 µM
[17] = system: OVCAR-5 ovarian; settings: 10 µM unless noted
[18] = system: OVCAR-4 ovarian; settings: 10 µM unless noted
[19] = system: IGROV1 ovarian; settings: 10 µM
[20] = system: MDA-MB-435 melanoma; settings: 10 µM unless noted

Measured: growth

C/C(=N/OC(=O)N(C)C)c1ccc(Cl)cc1Cl
inactive: [1] 97.3% | [2] 110% | [3] 97.6% | [4] 116% | [5] 112% | [6] 101% | [7] 105% | [8] 103% | [9] 97.8% | [10] 88.8% | [11] 80.8% | [12] 98.7% | [13] 96.6% | [14] 90.9% | [15] 94.1% | [16] 90% | [17] 106% | [18] 113% | [19] 104% | [20] 96%

Cc1ccccc1O
inactive: [1] 100% | [2] 105% | [3] 115% | [4] 115% | [5] 102% | [6] 106% | [7] 110% | [8] 106% | [9] 91.5% | [10] 109% | [11] 82.6% | [12] 103% | [13] 96.2% | [14] 129% | [15] 103% | [16] 107% | [17] 121% | [18] 101% | [19] 102% | [20] 117%

COc1ccc(NP2(=O)OCC(C)(N)CO2)cc1 (stereo not drawn)
inactive: [1] 93.6% | [2] 109% | [3] 97.3% | [4] 106% | [5] 104% | [6] 97.6% | [7] 98.7% | [8] 96.3% | [9] 89.4% | [10] 108% | [11] 75.6% | [12] 96.6% | [15] 88.9% | [16] 82.2% | [17] 102% | [18] 110% | [19] 102% | [20] 108%
